# Results with a measured potency or affinity are listed apart. Active and inactive are the calls of the source. The rule behind the calls is not given here.
# Assay: cytotoxicity in HeLa cells, dose response, cytotoxicity control, cell-based, 24 h, dry powder (AID 651774)
# Details: HeLa viability, CellTiter-Glo ATP luminescence; series mostly up to 35 µM
row,SMILES,outcome
1,O=C(Cc1ccccc1F)NC1CCCC1,inactive
2,COc1ccccc1CC(=O)NC1CCCC1,inactive
3,CCN(Cc1ccc(N2CCCC2)cc1)c1nnnn1CC,inactive
4,O=C(Cc1ccc(-c2ccccc2)cc1)N1CCC(F)(F)CC1,inactive
5,FC(F)(F)c1ccc(CNc2nn[nH]n2)cc1,inactive
6,O=C(NC1CCCC1)Oc1ccc(-c2ccccc2)cc1,inactive
7,O=C(Cc1ccc(-c2ccccc2)cc1)N1CCCC1,inactive
8,O=C(Cc1cccc(-c2ccccc2)c1)NC1CCCC1,inactive
9,O=C(CCc1ccc(-c2ccccc2)cc1)NC1CCCC1,inactive
10,CCNC(=O)Cc1ccc(-c2ccccc2)cc1,inactive
11,CCn1nnc(NCc2ccccc2)n1,inactive
12,Cn1nnnc1NCc1ccccc1,inactive
13,O=C(Cc1ccc(-c2ccccc2)cc1)NCc1ccccc1,inactive
14,O=C(Cc1cccc(F)c1)NC1CCCC1,inactive
15,CN(Cc1ccc(N2CCCC2)cc1)c1nnnn1C,inactive
16,O=C(Cc1ccc(-c2ccccc2)cc1)N1CC(F)(F)C1,inactive
17,c1ccc(CNc2nn[nH]n2)cc1,inactive
18,O=C(Cc1ccccn1)NC1CCCC1,inactive
19,O=C(Cc1ccccc1)NC1CCCC1,inactive
20,O=C(Cc1cccc(OC(F)(F)F)c1)NC1CCCC1,inactive
21,O=C(Cc1ccc(F)cc1)NC1CCCC1,inactive
22,CCn1nnnc1NCc1ccc(N2CCCC2)cc1,inactive
23,COc1cccc(CC(=O)NC2CCCC2)c1,inactive
24,Cc1ccccc1CC(=O)NC1CCCC1,inactive
25,O=C(Cc1ccc(-c2ccncc2)cc1)NC1CCCC1,inactive
26,O=C(Nc1nnc(-c2ccc3c(c2)OCCO3)o1)C1CCCCC1,inactive
27,O=C(Cc1ccc(-c2ccccn2)cc1)NC1CCCC1,inactive
28,CCn1nnnc1NCc1ccccc1,inactive
